Data reported in PubChem BioAssay (Tox21).
Several values for one entry are separate records, joined by “and”; a condition that tells them apart may be missing. Identical values can stand only once. Inconclusive results are not listed. Entries that show only a call come without a potency. Some structures have more than one record in an assay (separate samples or runs), and their calls can disagree. Activity calls are given as the source filed them. Unless noted, calls come from the whole dose curve; as a rule, active = well fitted curve in the direction sought with a large enough effect in the repeat runs; inconclusive = weak or mixed curves; inactive = no such curve, though single readings can be large; an effect the other way counts as inactive or inconclusive.

Key:
[1] = qHTS assay to identify small molecule agonists of the vitamin D receptor (VDR) signaling pathway - cell viability counter screen (AID 743224); note: nearly all actives have a fitted effect of over 50% in size; note: potency is the fitted concentration of half-maximal effect
In short: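 Cytotoxicity counter screen: VDR-bla cells, 16 h compound exposure at 37C, 5% CO2; CellTiter-Glo luminescence, 30 min RT, same wells as bla read.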

[2] = qHTS assay to identify small molecule antagonists of the vitamin D receptor (VDR) signaling pathway - cell viability counter screen (AID 743225); note: nearly all actives have a fitted effect of over 50% in size
In short: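 Cytotoxicity counter screen read by CellTiter-Glo luminescence (30 min, room temperature) in the same wells as the VDR-bla antagonist readout. HEK 293T VDR-UAS-bla cells had 16 h at 37C with compound and 3 nM (final) 1-alpha,25-dihydroxyvitamin D3, then 2 h with FRET substrate.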

[3] = qHTS assay to identify small molecule agonists of the NFkB signaling pathway (AID 1159509; active = well fitted curve in the direction sought with a large enough effect in the signal ratio in the repeat runs, not every such curve was filed as active; the % refers to the signal ratio; note: series mostly up to about 61 µM)
In short: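 Agonist activity was read as beta-lactamase-driven FRET change (460 and 530 nm emission, 405 nm excitation) following 1.5 hr substrate loading at room temperature. Beforehand, ME-180 NFkB-bla reporter cells were treated with compounds for 5 hr at 37 C.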

[4] = qHTS assay to identify small molecule agonists of the NFkB signaling pathway - cell viability counter screen (AID 1159515; calls by dose curve; note: series mostly up to about 61 µM; nearly all actives have a fitted effect of over 55% in size)
In short: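 ME-180 NFkB-bla cells, 2,000/well; overnight attach; compound 5 hr, 37 C/5% CO2; LiveBLAzer substrate 1.5 hr RT; then CellTiter-Glo in same wells, 30 min RT, luminescence read.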

[5] = qHTS assay to identify small molecule agonists of the endoplasmic reticulum stress response signaling pathway (AID 1159516; active = well fitted activation curve with a large enough effect in the signal ratio in the repeat runs, not every such curve was filed as active; the % refers to the signal ratio)
In short: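 HeLa ESRE-bla reporter line; cpd 5 h, 37 C/5% CO2; LiveBLAzer B/G FRET substrate 2 h RT; ex 405, em 460/530 nm.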

[6] = qHTS assay to identify small molecule agonists of the endoplasmic reticulum stress response signaling pathway - cell viability counter screen (AID 1159517; calls by dose curve;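 note: HeLa cells carrying an ER stress response element beta-lactamase reporter; series mostly up to about 61 µM; nearly all actives have a fitted effect of over 50% in size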)
In short: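 Cpd-treated ESRE-bla HeLa (5 hr, 37 C) → LiveBLAzer 2 hr RT → CellTiter-Glo 30 min RT → luminescence.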

[7] = molecular target: Nuclear receptor ROR-gamma (Homo sapiens) (UniProt P51449); test: qHTS assay to identify small molecule antagonists of the retinoid-related orphan receptor gamma (ROR-gamma) signaling pathway (AID 1159521; note: nearly all actives have a fitted effect of over 50% in size; note: potency is the fitted concentration of half-maximal effect)
In short: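 Antagonist read-out: drop in luminescence (ONE-Glo) from an RORE-LUC reporter in CHO cells with doxycycline-inducible ROR-gamma; 2 hr compound pretreatment, 1 uM doxycycline, 16 hr incubation at 37 C.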

[8] = qHTS assay to identify small molecule agonists of the AP-1 signaling pathway - cell viability counter screen (AID 1159525; calls by dose curve; note: nearly all actives have a fitted effect of over 55% in size)
In short: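 Each titration point was normalised to DMSO and tetra n-octyl ammonium bromide controls. The read was Cell Titer Glo luminescence after 30 min at RT, following 5 h compound exposure of ME-180 AP-1-bla cells at 37 °C.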

[9] = molecular target: Retinoic acid receptor RXR-alpha (Homo sapiens) (UniProt P19793); test: qHTS assay to identify small molecule agonists of the RXR signaling pathway (AID 1159527; calls by dose curve; note: nearly all actives have a fitted effect of over 35% in size)
In short: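 Agonist-mode beta-lactamase reporter assay: HEK 293T RXR-alpha-UAS-bla cells treated 16 hr at 37 C with compounds, 9-cis retinoic acid as positive control. LiveBLAzer FRET substrate, 405 nm excitation, 460/530 nm emission.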

[10] = qHTS assay to identify small molecule agonists of the RXR signaling pathway - cell viability counter screen (AID 1159529)
In short: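 CellTiter-Glo luminescence gave viability in the wells also read for beta-lactamase. Cells (RXR-alpha-UAS-bla HEK 293T, 2% charcoal-stripped FBS medium) had 5 hr plating, then 16 hr compound exposure at 37 C; tetraoctyl ammonium bromide served as positive control.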

[11] = qHTS assay to identify small molecule antagonists of the retinoid acid receptor (RAR) signaling pathway - cell viability counter screen (AID 1159551); note: nearly all actives have a fitted effect of over 35% in size
In short: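 C3RL4 RARE-luciferase line; cpds + retinol 1 uM final, 6 h, 37 C/5% CO2; CellTiter-Glo ATP luminescence, 30 min RT.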

[12] = qHTS assay to identify small molecule antagonists of the retinoic acid receptor (RAR) signaling pathway (AID 1159552; note: nearly all actives have a fitted effect of over 50% in size)
In short: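 Luminescent RARE reporter read-out in C3RL4 cells: 6 hr co-treatment at 37 C of test compounds with retinol at 1 uM final. Cells plated overnight beforehand; luciferase reagent incubated 30 min at room temperature before reading.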

[13] = qHTS assay to identify small molecule agonists of the retinoic acid receptor (RAR) signaling pathway (AID 1159553); note: potency is the fitted concentration of half-maximal effect
In short: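 RARE-luc C3RL4 cells; overnight attachment 37 C/5% CO2; compound (DMSO) 6 hr; luciferase reagent, 30 min RT; luminescence read-out.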

[14] = qHTS assay to identify small molecule agonists of the estrogen related receptor (ERR) signaling pathway (AID 1224820); note: potency is the fitted concentration of half-maximal effect
In short: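 After 6 h plating (2,000 cells/well) and 18 h compound treatment at 37 C, ERR cells were lysed with One-Glo and luminescence read after 30 min at room temperature.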

[15] = tested on: estrogen-related receptor alpha (ERRalpha) with PGC-1alpha coactivator, human; test: qHTS assay to identify small molecule antagonists of the estrogen related receptor signaling pathway with the pleiotropic PPARgamma coactivator (PGC) (AID 1224821; calls by dose curve)
In short: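 Luminescence from One-Glo luciferase reagent (30 min, room temperature) measured after 18 h compound treatment at 37 °C. Cells carry the PGC/ERR reporter and were seeded 6 h prior to dosing.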

[16] = qHTS assay to identify small molecule agonists of the AP-1 signaling pathway (AID 1159526; calls by dose curve)
[17] = qHTS assay to identify small molecule antagonists of the retinoid-related orphan receptor gamma (ROR-gamma) signaling pathway - cell viability counter screen (AID 1159520); note: nearly all actives have a fitted effect of over 50% in size
In short: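 Tet-on ROR gamma CHO cells (1,000/well) were plated 4 hr, given compounds in DMSO for 2 hr at 37 C, then induced with 1 uM final doxycycline for 16 hr. Viability was read as ATP by CellTiter-Glo luminescence after 30 min.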

[18] = qHTS assay to identify small molecule antagonists of the estrogen related receptor (ERR) signaling pathway - cell viability counter screen (AID 1224818); note: series mostly up to about 46 µM
In short: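 Fluorescence from CellTiter-Fluor, read 30 min after reagent addition at 37 C, measured viability of ERR cells exposed to compounds for 17.5 h. Cells had settled 6 h before dosing.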

[19] = qHTS assay to identify small molecule antagonists of the estrogen related receptor signaling pathway with the pleiotropic PPARgamma coactivator (PGC) cell viability counter screen (AID 1224822; note: series mostly up to about 46 µM)
In short: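 Fluorescence read-out of CellTiter-Fluor after 30 min at 37 C; PGC/ERR cells, 2,000 per well, had been exposed to DMSO-dissolved compounds for 17.5 h following a 6 h pre-incubation.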

[20] = qHTS assay to identify small molecule antagonists of the estrogen related receptor (ERR) signaling pathway (AID 1224819)
In short: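 Luminescence readout (One-Glo, 30 min, RT) of ERR cell line after 18 h compound exposure at 37 C; cells seeded 2,000/well, pre-incubated 6 h, compounds pinned from DMSO stocks.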

Retinoic acid receptor RXR-alpha (Homo sapiens), sequence (P19793 whole entry, looked up): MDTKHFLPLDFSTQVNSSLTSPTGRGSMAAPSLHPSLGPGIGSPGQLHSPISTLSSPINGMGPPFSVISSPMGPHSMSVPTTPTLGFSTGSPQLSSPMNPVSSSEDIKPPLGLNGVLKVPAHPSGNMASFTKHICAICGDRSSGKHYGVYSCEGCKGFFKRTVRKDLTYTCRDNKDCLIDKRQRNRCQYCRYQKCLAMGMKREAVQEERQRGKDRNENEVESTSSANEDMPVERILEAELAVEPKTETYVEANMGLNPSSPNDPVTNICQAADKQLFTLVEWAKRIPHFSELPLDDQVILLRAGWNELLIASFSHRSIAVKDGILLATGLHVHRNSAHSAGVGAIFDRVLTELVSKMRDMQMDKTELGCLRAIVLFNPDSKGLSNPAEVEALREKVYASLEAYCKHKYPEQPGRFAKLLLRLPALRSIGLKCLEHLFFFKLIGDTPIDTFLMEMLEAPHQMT

Structure (SMILES)	Potency [1]	Potency [2]	outcome [3]	outcome [4]	outcome [5]	Potency [6]	Potency [7]	Potency [8]	Potency [9]	Potency [10]	Potency [11]	Potency [12]	Potency [13]	Potency [14]	Potency [15]	Potency [16]	Potency [17]	outcome [18]	outcome [19]	Potency [20]
Cc1cc(O)c2c(c1)C(=O)c1cc(O)cc(O)c1C2=O	24 µM (active) and inactive	inactive	inactive	inactive	inactive	inactive	inactive	inactive	inactive	inactive	inactive	inactive	9.47 µM (active)	inactive	inactive	–	–	–	–	–
O=S(=O)(O)CCS	inactive	inactive	inactive	inactive	inactive	inactive	inactive	inactive	inactive	inactive	inactive	–	–	–	–	inactive	–	–	–	–
CCOC(=O)C1OC1c1ccccc1 (stereo unspecified)	inactive	inactive	inactive	inactive	inactive	inactive	inactive	inactive	inactive	–	inactive	inactive	inactive	–	–	inactive	–	–	–	–
CC1=CC[C@H]2C[C@@H]1C2(C)C	inactive	inactive	inactive	inactive	inactive	–	inactive	inactive	inactive	inactive	inactive	inactive	inactive	–	–	inactive	inactive	–	–	–
CCc1ccc(O)cc1	inactive	inactive	inactive	inactive	inactive	inactive	inactive	inactive	inactive	inactive	inactive	inactive	inactive	–	–	inactive	–	–	–	–
O=S(=O)(Oc1ccc(Cl)cc1Cl)c1ccccc1	inactive	inactive	inactive	inactive	inactive	inactive	inactive	inactive	–	inactive	inactive	inactive	68.6 µM (active)	–	–	inactive	–	–	–	–
NC(=O)NNc1ccccc1	inactive	inactive	inactive	inactive	inactive	inactive	inactive	inactive	inactive	inactive	inactive	inactive	inactive	–	–	inactive	–	–	–	–
Cc1cc(=O)[nH]c(C(C)C)n1	inactive	inactive	inactive	inactive	inactive	inactive	inactive	inactive	inactive	–	inactive	inactive	inactive	–	–	inactive	–	–	–	–
CC1=C(CC(=O)O)c2cc(F)ccc2/C1=C\c1ccc(S(C)=O)cc1 (stereo unspecified)	inactive	inactive	inactive	inactive	inactive	inactive	inactive	inactive	–	–	inactive	–	–	–	–	inactive	–	inactive	inactive	–
COC(=O)Nc1nc2ccc(Sc3ccccc3)cc2[nH]1	inactive	inactive	inactive	inactive	inactive	inactive	54.5 µM (active) and inactive	inactive	–	inactive	inactive	inactive	–	–	–	inactive	–	–	–	–
CC(C)Cc1ccccc1	inactive	inactive	inactive	inactive	inactive	inactive	inactive	inactive	inactive	–	inactive	inactive	inactive	–	–	inactive	–	–	–	–
O=c1c(-c2ccc(O)cc2)coc2cc(O)ccc12	inactive	inactive	inactive	–	inactive	inactive	inactive	inactive	inactive	inactive	inactive	inactive	2.41 µM (active) and 12.2 µM (active)	15.5 µM (active)	inactive	inactive	inactive	inactive	inactive	inactive
OCCOCCOCCOCCO	inactive	inactive	inactive	inactive	inactive	inactive	inactive	inactive	inactive	–	inactive	–	–	–	–	inactive	–	–	–	–
C=C(C)C(=O)OCCCCCCCCCCCC	inactive	inactive	inactive	inactive	inactive	inactive	inactive	inactive	inactive	inactive	inactive	inactive	inactive	–	–	inactive	–	–	–	–
Oc1ccc2ccccc2c1	inactive	inactive	inactive	inactive	inactive	inactive	inactive	inactive	inactive	–	inactive	inactive	inactive	–	–	inactive	–	–	–	–
C=C1C2CCC(C2)C1(C)C (stereo unspecified)	inactive	inactive	inactive	inactive	inactive	inactive	inactive	inactive	inactive	inactive	inactive	inactive	inactive	–	–	inactive	–	–	–	–
C[C@@H](O)[C@H]1C(=O)N2C(C(=O)O)=C(S[C@@H]3CN[C@H](C(=O)N(C)C)C3)[C@H](C)[C@H]12	inactive	inactive	inactive	inactive	inactive	inactive	inactive	inactive	inactive	–	inactive	inactive	inactive	–	–	inactive	–	–	–	–
OC1CCCC1	inactive	inactive	inactive	inactive	–	inactive	inactive	inactive	inactive	inactive	inactive	inactive	inactive	–	–	inactive	inactive	–	–	–
COCC(C)O (stereo unspecified)	inactive	inactive	inactive	inactive	inactive	inactive	–	inactive	inactive	inactive	inactive	–	–	–	–	inactive	inactive	–	–	–
CCCCC(CC)COC(=O)CCCCCCCC(=O)OCC(CC)CCCC (stereo unspecified)	inactive	inactive	inactive	inactive	inactive	inactive	–	inactive	inactive	inactive	inactive	–	–	–	–	inactive	–	–	–	–
